# About 83,000 compounds went through this panel and 20% of them were active in at least one assay; those are over-represented in the sample as a whole.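 Cells were grown in 96-well plates and exposed to the test compound at a single concentration for 48 hours; results are reported as percent growth, with values below 10 considered active.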 Activity calls are given as the source filed them.
# Tested on: 786-0 renal
# Assay: NCI-60 one-dose screen, 48 h (100 = growth as untreated, 0 = no growth, -100 = all killed)
# Conditions: 10 µM unless noted
row,SMILES,growth
1,O=c1[nH]n(C(=S)N/N=C/c2ccccc2Cl)c(=O)c2ccccc12,12.9% (inactive)
2,Cn1cc(-c2nnc(N)nc2-c2c[nH]c3ccc(F)cc23)c2cccnc21,47.2% (inactive)
3,CN1CCN(Cc2ccc(C(=O)Nc3cccc(C#Cc4cccc5[nH]nc(N)c45)c3)cc2C(F)(F)F)CC1,-99.4% (active)
4,Cc1ccccc1[C@H]1C(C(=O)c2ccc(Cl)cc2)C2(N[C@@H]1c1ccccc1)C(=O)Nc1ccc(Br)cc12 (stereo partly drawn),-40.5% (active)
5,N#Cc1c(-c2cccc(Cl)c2Cl)cc(-c2ccc3ccccc3c2)[nH]c1=O,-65.1% (active)
6,NS(=O)(=O)c1ccc(-n2cc(-c3cccc(NC(=O)c4cc(C(F)(F)F)cc(C(F)(F)F)c4)c3)nn2)cc1,44.2% (inactive)
7,COc1ccc(C(=O)/C=C/c2ccccc2Cl)cc1S(N)(=O)=O,104% (inactive)
8,O=C(/C=C/c1cccc(OCc2ccc(F)cc2)c1)c1nc2ccccc2[nH]1,-46.1% (active)
9,Cc1cc(=O)oc2cc(OCCCOc3ccc(/C=C/C(=O)Nc4ccccc4N)cc3)ccc12,26.1% (inactive)
10,S=C(Nc1ccc(OCc2nc3ccccc3[nH]2)cc1)NC1CCCCC1,93% (inactive)
11,N#Cc1c(-c2ccccc2Cl)cc(-c2c[nH]c3ccccc23)[nH]c1=O,68.8% (inactive)
12,CC1=C(C(=O)OCc2ccccc2)C(c2c(O)cc(O)cc2O)n2c(nc3ccccc32)N1 (stereo not drawn),49.4% (inactive)
13,CCOc1ccc(-c2c(C#N)c(-c3ccc(Cl)cc3)nc3n[nH]c(-c4ccc(Cl)cc4)c23)cc1OC,65.3% (inactive)
14,Cc1ccc(Cc2cnc(NC(=O)c3ccc(/C=C4\SC(=S)N(C)C4=O)cc3)s2)cc1,37.8% (inactive)
15,Cc1ccc(C(=O)CSc2nc3ccc(F)cc3c(=O)n2-c2ccc(Cl)cc2)cc1,10.7% (inactive)
16,C[C@H](Nc1nc(NCCc2ccccc2)nc2ccccc12)c1ccccc1,-87.3% (active)
17,COc1cc(-c2ccc(/C=N/NC(=O)c3[nH]c4ccc(Br)cc4c3-c3ccccc3)s2)cc(OC)c1OC,58.3% (inactive)
18,OCNc1ccc(-n2cnc3cc(-c4ccc(O)cc4)ccc32)cc1C(F)(F)F,22.7% (inactive)
19,COc1cc(OC)cc(C(=O)Nc2cccc(-c3cn(-c4ccc(S(N)(=O)=O)cc4)nn3)c2)c1,74.6% (inactive)

row,SMILES,growth
1,COc1ccc2[nH]c(O)c(N=NC(=O)COc3ccc(NC(=O)Nc4ccccc4)cc3)c2c1,8.04% (active)
2,Cc1ccc2c(N)c(C(=O)Nc3ccc(OC(F)(F)F)cc3)sc2n1,97.5% (inactive)
3,COc1cc(/C=C/C(=O)c2ccc(C)cc2)ccc1Oc1nc(Nc2ccc(F)cc2)nc(N(C)C)n1,37.5% (inactive)
4,N#Cc1c(NCc2ccccc2)n[nH]c1Nc1ccccc1,63.3% (inactive)
5,CC(C)c1sc(NC(=O)c2cc(NC(=O)c3cc(NC(=O)c4cscn4)cn3C)cn2C)nc1C(=O)NCCCN(C)C,64.8% (inactive)
6,CCOc1ccc(C(=O)NC(=S)Nc2ccc(S(N)(=O)=O)cc2)cc1,99% [100 µM] (inactive)
7,Nc1cccc(SCc2cc3ccccc3[nH]c2=O)c1,47.3% (inactive)
8,CC1=C(C(=O)c2ccccc2)C(c2ccc(-n3cncn3)cc2)n2c(nc3ccccc32)N1 (stereo not drawn),96.8% (inactive)
9,O=C(c1ccc(OCCN2CCOCC2)cc1)C1[C@H](c2ccc(Cl)cc2)[C@@H](c2ccccc2)NC12C(=O)Nc1ccc(Cl)cc12 (stereo partly drawn),16.6% (inactive)
10,CCCCCCCCc1ccc(S(=O)(=O)Nc2ccc(CC)cc2C(=O)O)cc1,103% (inactive)
11,COc1cc2oc(-c3cccc(C(=O)Nc4cccc([N+](=O)[O-])c4)c3)cc(=O)c2c(OC)c1OC,-22.9% (active)
12,C=C1CC[C@@H]2[C@]3(C)COC(c4ccccc4)O[C@@H]3CC[C@@]2(C)[C@@H]1C/C=C1/C(=O)OCC1OC(C)=O (stereo partly drawn),-95.6% (active)
13,C=C1CC[C@@H]2[C@]3(C)COC(c4cn[nH]c4-c4ccc(C)cc4)O[C@@H]3CC[C@@]2(C)[C@@H]1C/C=C1/C(=O)OCC1O (stereo partly drawn),-64% (active)
14,CC(C)CSc1nc(NCCc2c[nH]c3ccccc23)c(C#N)c(-c2ccc(Cl)cc2)n1,67% (inactive)
15,NS(=O)(=O)c1ccc(-n2cc(-c3cccc(NC(=O)c4cc(Cl)cc(Cl)c4)c3)nn2)cc1,79.9% (inactive)
16,C=C1CCC2C3(C)COC(c4ccc(F)cc4)OC3CCC2(C)C1C/C=C1/C(=O)OCC1O (stereo not drawn),-89.2% (active)
17,CCN1C(=O)/C(=N\N=C(/C)c2ccc3c(c2)Nc2ccccc2S3)c2cc(Cl)ccc21,75% (inactive)
18,N#Cc1c(-c2cccc3ccccc23)cc(-c2cccc(OCC(=O)O)c2)[nH]c1=O,101% (inactive)
19,O=C(COc1ccc(NC(=O)Nc2ccccc2)cc1)N=Nc1c(O)[nH]c2ccc([N+](=O)[O-])cc12,16.7% (inactive)
